Laboratory results: PubChem BioAssay (NCI)
The panel holds about 79,000 compounds, 15% with a hit somewhere; the sample as a whole holds those more often. The source made the active and inactive calls. No stated cut-off is given here; in the data, active means growth inhibition above about 70%; inactive means the rest. Where a SMILES comes first, the peptide text is derived from it. The star is where a group is joined. Cbz = O=C(OCc1ccccc1)*

How the values were obtained:
[1] = NCI Yeast Anticancer Drug Screen. Data for the rad50 strain (AID 155);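 further: 0% = growth of vehicle-only cultures of the same strain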; details: S. cerevisiae rad50 strain growth inhibition, active compounds read high; at 50.0 µM unless noted
How it was run: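 Readout: growth inhibition relative to vehicle-treated cultures. Compound exposure was carried out in a genetically defined yeast strain deficient in DNA damage repair.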

[2] = NCI Yeast Anticancer Drug Screen. Data for the mec2-1 strain (AID 157); details: S. cerevisiae mec2-1 strain, active compounds read high; at 50.0 µM unless noted
How it was run: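 Yeast mec2-1 mutant treated with compound. Readout: growth inhibition vs vehicle controls.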

[3] = NCI Yeast Anticancer Drug Screen. Data for the sgs1 mgt1 strain (AID 161);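 further: 0% = growth of cultures given vehicle only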; details: S. cerevisiae sgs1 mgt1 strain, active compounds read high; at 50.0 µM unless noted
How it was run: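 Genetically altered yeast, compound exposure, growth inhibition relative to vehicle.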

[4] = NCI Yeast Anticancer Drug Screen. Data for the cln2 rad14 strain (AID 165);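 further: 0% = growth equal to vehicle treated cultures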; details: S. cerevisiae cln2 rad14 strain, active compounds read high; at 50.0 µM unless noted
How it was run: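 cln2 rad14 yeast strain; compound exposure; growth inhibition read vs vehicle controls.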

[5] = NCI Yeast Anticancer Drug Screen. Data for the bub3 strain (AID 167); details: S. cerevisiae bub3 mutant strain, active compounds read high; at 50.0 µM unless noted
How it was run: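 Readout: yeast growth inhibition, expressed relative to vehicle-only wells. The test organism is a mutant strain from a panel with lesions in DNA repair or checkpoint genes.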

[6] = NCI Yeast Anticancer Drug Screen. Data for the mlh1 rad18 strain (AID 175); details: S. cerevisiae mlh1 rad18 strain growth inhibition, active compounds read high; at 50.0 µM unless noted
How it was run: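 Yeast w/ defined DNA-repair lesions; compound exposure; growth vs vehicle controls → % inhibition.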

Measured: growth inhibition

NC(=S)C(=S)N=Cc1c(O)c2ccccc2oc1=O
inactive: [1] 39.3% | [2] 29.9% | [3] 63.1% | [4] 18.9% | [5] 23.1% | [6] 40.5%

O=C1/C(=C/c2cccnc2)SC(=S)N1Cc1ccco1
inactive: [1] 2.7% | [2] -21.1% | [3] -8.85% | [4] 40% | [5] -6.45% | [6] 1.45%

BrC1CC2CCC1CC2 (stereo not given)
inactive: [1] -14.7% | [2] -6.45% | [3] -7.2% | [4] -6.8% | [5] -7.05% | [6] 16.6%

O=C(O)CCC(=O)N1c2ccccc2CC1c1c[nH]c2ccccc12 (stereo not given)
inactive: [1] -8.45% | [2] -13.9% | [3] -6.55% | [4] 18.6% | [5] 2% | [6] 5.6%

CC1CC(=O)C(CC(=O)O)C1C(C(=O)C(=O)Nc1c(C#N)cccc1[N+](=O)[O-])[N+](=O)[O-] (stereo not given)
inactive: [1] -37.7% | [2] -16.6% | [3] -43% | [4] 15.8% | [5] -43.8% | [6] -36.8%

COC(=O)C(C(=O)OC)C1CCCC(=O)C1 (stereo not given)
inactive: [1] -2.3% | [2] -10% | [3] -10.6% | [4] -6.7% | [5] -24.7% | [6] 13.8%

CC1CC(Nc2ccc(Br)cc2)N(C(=O)c2ccc(Br)cc2)O1 (stereo not given)
inactive: [1] -25.9% | [2] -1.2% | [3] 25.5% | [4] 5.65% | [5] -35% | [6] -2.8%

[O-]c1nn(-c2ccccc2)n[n+]1-c1ccccc1
inactive: [1] -2.4% | [2] -12.4% | [3] -0.55% | [4] -25% | [5] -10.8% | [6] -10%

CC(C)(C)NC(=O)C(Br)c1ccccc1 (stereo not given)
inactive: [1] 0.05% | [2] 23.1% | [3] 33.8% | [4] -2.25% | [5] 54.1% | [6] 16%

N#CCC(=O)OCCCc1ccccc1
inactive: [1] 15.8% | [2] 9.2% | [3] -1.5% | [4] -32.5% | [5] 2.65% | [6] 0.45%

O=C(Sc1ccc(Br)cc1)c1ccccc1
inactive: [1] 29.1% | [2] 24.2% | [3] 1.15% | [4] 13.2% | [5] 10.4% | [6] 1.25%

CC(C)=CC1(C)/C(=N\O)C(C)(CC(C)C)C(=O)N1O (stereo not given)
inactive: [1] -7.15% | [2] -15.2% | [3] -11.8% | [4] -2.2% | [5] -5.65% | [6] -19.4%

CC(=O)CC(=O)Nc1ccc(OS(N)(=O)=O)cc1
inactive: [1] -9.55% | [2] -22.4% | [3] 1.95% | [4] 3.1% | [5] 2.3% | [6] -15.2%

O=C(c1ccccc1)c1ccc(O)cc1
inactive: [1] 3.5% | [2] 3.05% | [3] 21.4% | [4] 13.9% | [5] -1.75% | [6] 24.9%

C=C1CC(COc2ccc3c(C)c(Cl)c(=O)oc3c2)(c2ccccc2)OC1=O (stereo not given)
inactive: [1] 19% | [2] 20.4% | [3] 40% | [4] 37.5% | [5] 18.8% | [6] 37.6%

COC(=O)C(CC(C)C)NC(=O)C(CC(N)=O)NC(=O)C(NC(=O)OCc1ccccc1)C(C)C (stereo not drawn) (Cbz-Val-Asn-Leu-OMe; configuration not given here)
inactive: [1] 38.1% | [2] 24.5% | [3] 8.9% | [4] 14.7% | [5] 9.3% | [6] 36.5%

O=C(O)CCCn1nnc2c(=O)[nH][nH]c(=O)c21
inactive: [1] 7.3% | [2] 5.65% | [3] 4.4% | [4] -7.75% | [5] -0.25% | [6] 11.6%

CC1=C(C#N)C(=C(C#N)C#N)OC1(C)Cc1ccccc1 (stereo not given)
inactive: [1] 8.25% | [2] 6.35% | [3] 24.6% | [4] 8.55% | [5] 2.85% | [6] 33.1%

NCCCC(=S)S
inactive: [1] -4.35% | [2] 12.6% | [3] -0.75% | [4] 12.8% | [5] 13.8% | [6] 13.4%

O=C(Cc1ccccc1)CC(CC(=O)Cc1ccccc1)c1ccccc1
inactive: [1] 31% | [2] -16.7% | [3] 6.6% | [4] 15.8% | [5] 3.7% | [6] -6.15%

Cc1ccccc1S(N)(=O)=O
inactive: [1] -17.7% | [2] -28.1% | [3] -22.6% | [4] -42.2% | [5] -6.95% | [6] 3.25%

COCN(CCc1ccccc1)CCN(C)C
inactive: [1] 1.4% | [2] 5.1% | [3] 35% | [4] 7.2% | [5] 2.05% | [6] 16.5%

O=C(Nc1ccc2c(c1)Cc1ccccc1-2)c1cccc2ccccc12
inactive: [1] -4.05% | [2] -20.8% | [3] 0.4% | [4] -47% | [5] 12.2% | [6] -5.2%

O=[N+]([O-])c1cc(N(c2ccccc2)c2ccccc2)c(Cl)cc1Cl
inactive: [1] -8.35% | [2] -16.1% | [3] -27.1% | [4] -2.55% | [5] 5.5% | [6] -3%

CN(C)c1ccc(N=C(C#N)C(=O)c2ccccc2)cc1
inactive: [1] -4.3% | [2] 17.6% | [3] -6.7% | [4] -21.6% | [5] -15% | [6] -12.2%

c1ccc(N2CN(c3ccccc3)C2)cc1
inactive: [1] -19.4% | [2] -8.25% | [3] 4% | [4] -11.6% | [5] 5.6% | [6] 15.8%

CCN(CC)C(=O)/C=C/c1ccccc1
inactive: [1] -54.9% | [2] -28.6% | [3] -6.05% | [4] -33.2% | [5] 1.7% | [6] -14.8%

O=C(/C=C/c1ccccc1)c1ccc(I)cc1
inactive: [1] 11.7% | [2] -1.25% | [3] 9.6% | [4] -8.2% | [5] 5.25% | [6] 1.5%

O=C(Cc1csc(-c2nc(CC(=O)NNc3ccccc3)cs2)n1)NNc1ccccc1
inactive: [1] 12.7% | [2] -3.4% | [3] -27.9% | [4] -38.4% | [5] 2.75% | [6] -12.6%

CCCC(=O)NC1CCCCC1
inactive: [1] -22.2% | [2] 8.05% | [3] -26.9% | [4] 26.5% | [5] -24.1% | [6] -23.1%

CCSc1nnc(Sc2c3ccccc3nc3ccccc23)s1
active: [6] 76%
inactive: [1] 26.9% | [2] 3.15% | [3] -13.1% | [4] 11.4% | [5] 16.8%

CC(C)N(C(C)C)S(C)(=O)=O
inactive: [1] -0.3% | [2] -0.5% | [3] -3.9% | [4] -17.8% | [5] 10.3% | [6] 3.1%

CC1CC(=O)c2c(ccc3c2C(=O)c2cccc(O)c2C3=O)C1 (stereo not given)
inactive: [1] -3.55% | [2] -0.45% | [3] 40.2% | [4] 24.8% | [5] -1.05% | [6] 52.8%

O=C1CC(Cc2n[nH]c3c2CCCC3)CC(=O)N1
inactive: [1] 4.2% | [2] 3.8% | [3] -4.8% | [4] 7.35% | [5] -2.15% | [6] -7.75%

O=S1(=O)CS/C(=N\C(=S)N(c2ccccc2)c2ccccc2)N1c1ccccc1
inactive: [1] 32.5% | [2] -11.3% | [3] -3.4% | [4] 18.2% | [5] 4.75% | [6] 2.2%

CC1(C)C2CC(O)C1CCC2=O (stereo not given)
inactive: [1] -4.15% | [2] -16.2% | [3] -33.8% | [4] 6% | [5] -21% | [6] -35.5%

O=C1c2ccccc2C(=O)N1CCCCCCCCCCN1C(=O)c2ccccc2C1=O
inactive: [1] 33% | [2] -10.3% | [3] 17.3% | [4] 2.75% | [5] -3.75% | [6] -7.15%

N#Cc1[nH]c(=O)n(-c2ccccc2)c1N
inactive: [1] -40.2% | [2] -57.8% | [3] -60.2% | [4] -22.4% | [5] -17.2% | [6] -37%

O=S1(=O)CCC(c2ccccc2)C1 (stereo not given)
inactive: [1] 2.3% | [2] -10.7% | [3] -13.8% | [4] 0.45% | [5] -12.3% | [6] -7.15%

N#Cc1c(-c2ccccc2)c(-c2ccccc2)nn(CCO)c1=O
inactive: [1] 7.35% | [2] 10.8% | [3] 20.9% | [4] -21.8% | [5] 6.4% | [6] 46%
